Results: PubChem BioAssay AID463173 (ICCB-Longwood Screening Facility, Harvard Medical School, 2010)
The whole screen tested about 52,000 compounds, of which about 1,700 (3.3%) were called active. The full list was thinned out, with actives kept by preference. A number with no mark means an inactive call. Cut-off read from the data, not from the text of the source: active = survival mostly below about 52% (no sharp cut-off); inactive = mostly above about 56%.

system: Wild type; assay: S. aureus survival, RN4220 and DeltatarO strains – OD600, teichoic acid synthesis inhibitors, primary screen (AID 463173); settings: S. aureus RN4220 wild type/DeltatarO growth, OD600, 18 h, stronger effect = lower value, screened at 18.75 µg/mL (by protocol)

SMILES	survival
COc1ccc(-c2c[n+](=O)c3c(n2[O-])CCC3)cc1	103%
CN1C(=O)CC(=O)N(C)c2cc(S(=O)(=O)N(C)Cc3ccccc3)ccc21	24%
Cc1cccc(OCC(=O)Nc2ccc(Cl)c(-c3nc4ncccc4o3)c2)c1C	38%
CCOC(=O)c1c(-c2ccc(OC)cc2)oc2ccc(OCc3ccc(F)cc3F)cc12	42%
COCCCNC(=O)CSC1=Nc2ccccc2C2=NC(CCC(=O)NCc3ccccc3OC)C(=O)N12 (stereo not given)	73%
CCOC(=O)CSc1nc2c(sc3ccccc32)c(=O)n1CCO	-6% (active)
Cc1cccc(NC(=O)CSc2nc3ccccc3nc2N2CCOCC2)c1C	65%
COc1ccc(Nc2nc(-c3ccccc3F)nc3ccccc23)cc1OC	71%
CC1(N)CCS(=O)(=O)C1 (stereo not given)	110%
CCOC(=O)c1ccccc1NC(=O)Cn1c(=O)n(Cc2ccccc2)c(=O)c2c(C)c(C)sc21	90%
Cc1ccccc1Nc1c(-c2cccc(Cl)c2)nc2ncccn12	83%
Cc1ccc(CNC(=O)c2ccc(CSCc3ccccc3Cl)o2)cc1	49%
CCOc1ccc(CNCCSc2nnnn2C)cc1OC	72%
O=c1oc2ccc(Br)cc2cc1-c1nc(-c2ccccc2)no1	66%
CCCN1CCN(CCCNC(=O)c2ccc3c(c2)sc2nc(-c4ccc(OCC)cc4)cn23)CC1	36%
O=C(CSc1nc2c([nH]c3ccccc32)c(=O)n1-c1ccc(F)cc1)NCc1ccco1	88%
Cn1c(=O)c(=O)n(C)c2cc(N3CCCC3)c(NC(=O)c3ccccc3Cl)cc21	86%
Cc1ccc(Sc2c(C)nn(C(=O)c3ccc(Cl)cc3)c2C)cc1	2% (active)
COc1ccc(-c2nnc(SCC(=O)Nc3cccc(C(F)(F)F)c3)s2)cc1	99%
Cc1cn2c(=O)cc(COC(=O)COc3ccc(C)c(C)c3)nc2s1	63%
CCOC(=O)c1c(C)[nH]c(C)c1S(=O)(=O)N1CCC(C(=O)NCc2ccc(F)cc2)CC1	1% (active)
NC(=O)c1ccccc1NC(=O)CSc1nc(N)cc(=O)[nH]1	111%
COc1ccccc1C(=O)Nc1sc(Nc2ccccc2)nc1C(N)=O	146%
Cc1cc(C)cc(NC(c2cccc(Cl)c2)c2nnc(-c3ccccc3)o2)c1 (stereo not given)	91%

SMILES	survival
CCCc1nc2sc3c(N4CCC(C)CC4)ncnc3c2c2c1CCCC2	75%
CCOc1ccc(NC(=O)C(=O)NCCc2csc3nc(-c4ccccc4F)nn23)cc1	-3% (active)
Cc1ccc(Cc2nc3ccccc3nc2SCC(=O)N2CCC(C)CC2)cc1	77%
COc1cccc(CNC(=O)c2ccc3c(c2)N(Cc2ccc(F)cc2Cl)C(=O)c2ccccc2S3)c1	19%
Cc1ccc(Cn2c(CCNC(=O)c3cccc(C)c3)nc3ccccc32)cc1	68%
CCOC(=O)c1c(S(=O)(=O)NCC(=O)Nc2cccc(SC)c2)c(C)n(C)c1C	70%
CC(=O)N1c2ccccc2C(=O)C1N1CCN(c2cc(Cl)ccc2C)CC1 (stereo not given)	138%
Cc1nc2c(C(=O)NCc3ccccc3Cl)c[nH]n2c(=O)c1Cc1cccc(Cl)c1	-15% (active)
CCOc1ccc2[nH]c(=O)c(-c3nc4cccc(C)n4c3NCc3ccco3)cc2c1	108%
COc1ccc(-c2noc(Cn3c(=O)c4ccccc4n(CC(=O)Nc4cccc(OC)c4)c3=O)n2)cc1	82%
O=C(NCc1ccccc1Cl)c1cc2c(s1)-c1ccccc1SC2	74%
CCCCNc1nc(Oc2ccc(=O)n(C)n2)nc(N(C)C)n1	83%
Cc1ccc2c(c1)cc1c(=O)n(Cc3ccc(Cl)cc3)nc(C)n12	97%
O=C(CN1C(=O)C2(SCC(=O)N2c2cccc(F)c2)c2ccccc21)NCc1ccccc1Cl (stereo not given)	80%
Cc1ccc2oc(=O)n(CCCOc3ccccc3Cl)c2c1	-10% (active)
CCOc1ccccc1NC(=O)CN1C(=O)C(=O)c2ccccc21	115%
CCOC(=O)c1c(NC(=O)c2cc(Cl)ccc2Cl)sc2c1CCCC2	76%
COc1ccc(CCNc2ncnc3c2cnn3-c2ccc(C)cc2)cc1	71%
COc1ccc(NC(=O)CSc2nc3ccccc3nc2N2CCC(C)CC2)cc1	45%
CCOC(=O)C(Cc1c[nH]c2ccccc12)NC(=O)COc1ccc(Cl)c(C)c1 (stereo not given)	8% (active)
CCC(Sc1ncnc2sc3c(c12)CCCC3)C(=O)OCC(C)C (stereo not given)	-3% (active)
COc1ccc(OC)c(-c2cc(C(=O)NC(C)c3ccccc3)no2)c1 (stereo not given)	-12% (active)
O=c1nc2c(-c3ccc(F)cc3Cl)n[nH]n2c2ccccc12	72%
O=C(COc1ccc(Cl)cc1)OCc1cc(=O)n2nc(-c3cccs3)sc2n1	-6% (active)

SMILES	survival
CCCCN(CCCC)C(=O)c1cc2c(=O)n3ccccc3nc2s1	61%
Cc1nn(C)c(C)c1NC(=O)CSc1nccc(-c2ccc(Cl)cc2)n1	100%
COc1ccc(OC)c(CNCc2c(C(=O)O)n(Cc3ccccc3)c3cc(OC)ccc23)c1	84%
CCOc1ccccc1CNC(=O)c1cnn(-c2ccc(C)cc2)c1-n1cccc1	10% (active)
CC(=O)N1CCc2c(sc(NC(=O)CSc3ccccc3)c2-c2nc3ccccc3s2)C1	120%
COc1ccc(-c2cc(NCc3ccc(F)cc3)n3cnnc3n2)cc1	72%
Cc1ccccc1NC(=O)CSc1nc2ccc(NC(=O)COc3ccccc3F)cc2s1	81%
COc1cc([N+](=O)[O-])ccc1NC(=O)N1CCN(c2cc(-c3noc(C)n3)ccc2C)CC1	78%
Cc1ccc(Nc2c(-c3ccc(C)s3)nc3ncccn23)cc1	43%
COC(=O)C1(c2ccccc2)NC(c2ccc(O)cc2)C2C(=O)N(c3ccc4c(c3)OCCO4)C(=O)C21 (stereo not given)	106%
O=C(c1ccccc1)N(Cc1ccco1)Cc1cccs1	82%
Cc1ccc(S(=O)(=O)c2c(O)cc(C)c(NS(=O)(=O)c3ccc(Br)cc3)c2C)cc1	-1% (active)
COc1ccc(-c2csc3ncnc(Nc4cccc(OC)c4)c23)cc1	73%
CCOCCc1nn2c(=O)cc(COC(=O)Cc3ccccc3)nc2s1	-1% (active)
CC(=O)c1cc2c(cc1N/C(=N/S(=O)(=O)c1ccc(C)cc1)c1ccc(F)cc1)OCO2	82%
Cc1sc2c(c1C)c(=O)n(Cc1ccccc1)c(=O)n2CC(=O)N(C)c1ccccc1	89%
COc1cccc(CNC(=O)c2cc(S(=O)(=O)N3CCCCC3)cn2C)c1	-2% (active)
COc1ccccc1-c1c(C)nn2c(N3CCN(c4ccc(F)cc4)CC3)cc(C)nc12	88%
CCOC(=O)c1cnc2ccc(Cl)cc2c1Nc1ccc(N2CCOCC2)cc1	0% (active)
Cc1cccc(OC(=O)c2cc(-c3ccc(Cl)cc3)on2)c1C	116%
CCc1ccc(C(=O)c2cn(CC(=O)Nc3ccc4c(c3)OCO4)c3cc(OC)c(OC)cc3c2=O)cc1	107%
Cc1ccc2cccc(NC(=O)c3ccc(-c4ccc(Cl)cc4Cl)o3)c2n1	69%
COc1cc2ccccc2cc1C(=O)Nc1ccc2oc(-c3ccccc3)nc2c1	4% (active)
CCOC(=O)c1cc2oc(C)cc2n1CC(=O)NC1CC1	94%

SMILES	survival
Cc1ccccc1CN1CCN(CC(=O)NCc2ccccc2Cl)C1=O	77%
O=C(O)CCC(=O)NC(c1ccccc1)c1ccccc1	108%
Cc1ccccc1COC(=O)c1nn(-c2ccccc2)nc1N	-9% (active)
O=C(COCc1cc(-c2ccco2)on1)Nc1cc(Cl)ccc1O	-2% (active)
Cc1ccc(CS(=O)(=O)c2ncc(Cl)c(C(=O)Nc3nc4ccc(F)cc4s3)n2)cc1	20%
CCC(C)NC(=O)CCC(=O)N1Cc2ccccc2Oc2ncccc21 (stereo not given)	121%
O=C(NC1CC(=O)N(c2ccc(F)cc2)C1)c1ccc(S(=O)(=O)N2CCCCC2)cc1 (stereo not given)	83%
CCOCCc1nn2c(=O)cc(COC(=O)C(CC)c3ccccc3)nc2s1 (stereo not given)	14% (active)
O=C(O)c1ccc2c(c1)C(=O)NC2=O	113%
COC(=O)c1cc2c(cc1NC(=O)c1cnn(-c3ccccc3)c1-n1cccc1)OCO2	80%
COc1ccc(C(=O)NNc2ncnc3c2cnn3-c2ccc(C)c(Cl)c2)cc1	73%
CCOc1ccc(-n2c(=O)c3c(C)c(C(=O)N(C)C)sc3n(CC(=O)Nc3c(C)cc(C)cc3C)c2=O)cc1	68%
Cc1cc(C)cc(OCCn2c(CCNC(=O)C3CCCCC3)nc3ccccc32)c1	105%
COc1ccc(-c2cnc(NCc3ccc(C)cc3)n2C)cc1	108%
Cc1ccc(-c2noc(CNC(=O)COc3cc(C)c(Br)c(C)c3)n2)cc1	89%
COc1cccc(-n2c(=O)c3c(C)c(C(=O)N(C)C)sc3n(Cc3ccc(F)cc3Cl)c2=O)c1	83%
COc1cc(NS(=O)(=O)c2c(C)nc3sc(C)c(C)n3c2=O)cc(OC)c1	90%
CCC(=O)N1CCc2cc(CNS(=O)(=O)c3cccs3)ccc21	89%
N#Cc1ccccc1NC(=O)C(=O)NCCc1csc2nc(-c3cccc(F)c3)nn12	81%
COc1cc(NC(=O)CC(C)S(=O)(=O)c2ccc3c(c2)CCN3C(C)=O)cc(OC)c1OC (stereo not given)	76%
O=C(NCC(c1ccco1)S(=O)(=O)c1cccs1)c1ccc(F)c(F)c1 (stereo not given)	78%
COc1cccc(NC(=O)C2=C(C)C(=O)OC23CCN(C(C)=O)CC3)c1	79%
COc1cccc(CNC(=O)c2ccc(NC(=O)N3CCCCc4ccccc43)cc2)c1OC	73%
